Out of some 5,500 compounds screened, about 2,000 (36%) were called active. Another 18% or so got no clear call; they are omitted. Rule as the data show it: active = normalized growth mostly below about 0.91 (no sharp cut-off); inconclusive = no clear call, values can overlap the other calls; inactive = mostly above about 0.92. This is one part of the list.
Assay: chemical genetic growth profiling, strain panel (AID 1159580);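 also: tested at 20 µM; growth read once vehicle control cultures reached saturation at 30 °C; 1 = growth at the plate median or of vehicle wells; lower values mean less growth of the strain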
Details: growth OD

Measured: normalized growth

COc1ccc(C2Sc3ccccc3N(CCN(C)C)C(=O)C2OC(C)=O)cc1 (stereo not given)
inactive: S. cerevisiae deletion strains, locus YKL009W, strain mrt4, stronger effect = lower value 1.04 | S. cerevisiae deletion strains, locus YKL068W, stronger effect = lower value 1.02 | S. cerevisiae deletion strains, locus YKL085W, strain MDH1 (second series), stronger effect = lower value 1.03 | S. cerevisiae deletion strains, locus YKL085W, strain MDH1, stronger effect = lower value 1.03 | S. cerevisiae deletion strains, locus YKL160W, strain elf1, stronger effect = lower value 0.972 | S. cerevisiae deletion strains, locus YKL190W, strain CNB1, stronger effect = lower value 0.994 | S. cerevisiae deletion strains, locus YKR001C, strain vps1, stronger effect = lower value 1.04 | S. cerevisiae deletion strains, locus YKR026C, strain gcn3, stronger effect = lower value 0.931 | S. cerevisiae deletion strains, locus YKR091W, strain srl3, stronger effect = lower value 0.983 | S. cerevisiae deletion strains, locus YLL001W, strain dnm1, stronger effect = lower value 0.944 | S. cerevisiae deletion strains, locus YLL026W, stronger effect = lower value 0.983 | S. cerevisiae deletion strains, locus YLL041C, strain sdh2, stronger effect = lower value 0.956 | S. cerevisiae deletion strains, locus YLR027C, strain aat2, stronger effect = lower value 0.974 | S. cerevisiae deletion strains, locus YLR039C, strain RIC1, stronger effect = lower value 1.04 | S. cerevisiae deletion strains, locus YLR058C, strain SHM2, stronger effect = lower value 1.01 | S. cerevisiae deletion strains, locus YLR102C, strain apc9, stronger effect = lower value 1.04 | S. cerevisiae deletion strains, locus YLR113W, strain HOG1, stronger effect = lower value 1.01 | S. cerevisiae deletion strains, locus YLR221C, strain rsa3, stronger effect = lower value 0.989 | S. cerevisiae deletion strains, locus YLR258W, strain gsy2, stronger effect = lower value 0.974 | S. cerevisiae deletion strains, locus YLR262C, strain YPT6 (second series), stronger effect = lower value 0.977 | S. cerevisiae deletion strains, locus YLR262C, strain YPT6, stronger effect = lower value 1.04 | S. cerevisiae deletion strains, locus YLR268W, strain sec22, stronger effect = lower value 1.03 | S. cerevisiae deletion strains, locus YLR320W, strain mms22, stronger effect = lower value 1.02 | S. cerevisiae deletion strains, locus YLR330W, strain CHS5, stronger effect = lower value 1.01 | S. cerevisiae deletion strains, locus YLR342W, strain FKS1 (second series), stronger effect = lower value 1.02 | S. cerevisiae deletion strains, locus YLR342W, strain FKS1, stronger effect = lower value 0.979 | S. cerevisiae deletion strains, locus YLR357W, strain rsc2, stronger effect = lower value 0.922 | S. cerevisiae deletion strains, locus YLR370C, strain arc18, stronger effect = lower value 0.973 | S. cerevisiae deletion strains, locus YLR371W, strain rom2, stronger effect = lower value 1.03 | S. cerevisiae deletion strains, locus YLR384C, strain iki3, stronger effect = lower value 0.941 | S. cerevisiae deletion strains, locus YLR418C, strain cdc73, stronger effect = lower value 1.06 | S. cerevisiae deletion strains, locus YML016C, strain PPZ1, stronger effect = lower value 1.01 | S. cerevisiae deletion strains, locus YML032C, strain rad52, stronger effect = lower value 1.06 | S. cerevisiae deletion strains, locus YML120C, strain ndi1, stronger effect = lower value 0.982 | S. cerevisiae deletion strains, locus YML124C, strain tub3, stronger effect = lower value 1.03 | S. cerevisiae deletion strains, locus YMR058W, strain fet3, stronger effect = lower value 0.986 | S. cerevisiae deletion strains, locus YMR078C, strain ctf18, stronger effect = lower value 1.04 | S. cerevisiae deletion strains, locus YMR125W, strain sto1, stronger effect = lower value 0.896 | S. cerevisiae deletion strains, locus YMR129W, stronger effect = lower value 0.975 | S. cerevisiae deletion strains, locus YMR205C, strain PFK2, stronger effect = lower value 0.98 | S. cerevisiae deletion strains, locus YMR223W, strain ubp8, stronger effect = lower value 1.04 | S. cerevisiae deletion strains, locus YMR231W, strain pep5, stronger effect = lower value 0.965 | S. cerevisiae deletion strains, locus YMR263W, strain SAP30, stronger effect = lower value 1 | S. cerevisiae deletion strains, locus YMR307W, strain GAS1, stronger effect = lower value 1.07 | S. cerevisiae deletion strains, locus YNL067W, strain RPL9B, stronger effect = lower value 1.02 | S. cerevisiae deletion strains, locus YNL071W, strain lat1, stronger effect = lower value 0.998 | S. cerevisiae deletion strains, locus YNL128W, strain TEP1, stronger effect = lower value 1.02 | S. cerevisiae deletion strains, locus YNL153C, strain GIM3, stronger effect = lower value 1.01 | S. cerevisiae deletion strains, locus YNL183C, strain NPR1, stronger effect = lower value 0.953 | S. cerevisiae deletion strains, locus YNL209W, strain ssb2, stronger effect = lower value 0.973 | S. cerevisiae deletion strains, locus YNL233W, strain BNI4, stronger effect = lower value 1.01 | S. cerevisiae deletion strains, locus YNL250W, strain rad50, stronger effect = lower value 1.07 | S. cerevisiae deletion strains, locus YNL271C, strain bni1, stronger effect = lower value 1.04 | S. cerevisiae deletion strains, locus YNL298W, strain CLA4, stronger effect = lower value 1.06 | S. cerevisiae deletion strains, locus YNL307C, strain MCK1, stronger effect = lower value 1.05 | S. cerevisiae deletion strains, locus YNL322C, strain KRE1 (second series), stronger effect = lower value 0.974 | S. cerevisiae deletion strains, locus YNL322C, strain KRE1, stronger effect = lower value 1.01 | S. cerevisiae deletion strains, locus YNR049C, strain mso1, stronger effect = lower value 0.977 | S. cerevisiae deletion strains, locus YNR052C, strain pop2, stronger effect = lower value 1.05 | S. cerevisiae deletion strains, locus YOL006C, strain TOP1, stronger effect = lower value 1.07 | S. cerevisiae deletion strains, locus YOL012C, strain htz1 1.17 | S. cerevisiae deletion strains, locus YOL147C, strain pex11, stronger effect = lower value 1.04 | S. cerevisiae deletion strains, locus YOR001W, strain rrp6, stronger effect = lower value 0.945 | S. cerevisiae deletion strains, locus YOR061W, strain CKA2, stronger effect = lower value 1.01 | S. cerevisiae deletion strains, locus YOR069W, strain VPS5, stronger effect = lower value 1.01 | S. cerevisiae deletion strains, locus YOR070C, strain gyp1, stronger effect = lower value 0.989 | S. cerevisiae deletion strains, locus YOR080W, strain dia2, stronger effect = lower value 0.973 | S. cerevisiae deletion strains, locus YOR083W, strain WHI5, stronger effect = lower value 0.976 | S. cerevisiae deletion strains, locus YOR106W, strain vam3, stronger effect = lower value 0.903 | S. cerevisiae deletion strains, locus YOR136W, strain idh2, stronger effect = lower value 1.04 | S. cerevisiae deletion strains, locus YOR144C, strain elg1, stronger effect = lower value 1.04 | S. cerevisiae deletion strains, locus YOR184W, strain ser1, stronger effect = lower value 1.07 | S. cerevisiae deletion strains, locus YOR231W, strain MKK1, stronger effect = lower value 1.01 | S. cerevisiae deletion strains, locus YOR265W, strain rbl2, stronger effect = lower value 0.974 | S. cerevisiae deletion strains, locus YOR270C, strain vph1, stronger effect = lower value 0.902 | S. cerevisiae deletion strains, locus YOR290C, strain snf2, stronger effect = lower value 0.998 | S. cerevisiae deletion strains, locus YOR316C, strain cot1, stronger effect = lower value 1.03 | S. cerevisiae deletion strains, locus YPL051W, strain arl3, stronger effect = lower value 0.977 | S. cerevisiae deletion strains, locus YPL055C, strain LGE1, stronger effect = lower value 1.04 | S. cerevisiae deletion strains, locus YPL078C, strain atp4, stronger effect = lower value 0.943 | S. cerevisiae deletion strains, locus YPL106C, strain sse1, stronger effect = lower value 0.976 | S. cerevisiae deletion strains, locus YPL240C, strain hsp82, stronger effect = lower value 0.972 | S. cerevisiae deletion strains, locus YPL241C, strain CIN2, stronger effect = lower value 1.01 | S. cerevisiae deletion strains, locus YPL256C, strain CLN2, stronger effect = lower value 0.991 | S. cerevisiae deletion strains, locus YPR119W, strain clb2, stronger effect = lower value 1.03 | S. cerevisiae deletion strains, locus YPR141C, strain kar3, stronger effect = lower value 1.06 | S. cerevisiae deletion strains, locus YPR163C, strain tif3, stronger effect = lower value 1.05 | S. cerevisiae deletion strains, locus YPR167C, strain met16, stronger effect = lower value 1.04 | S. cerevisiae deletion strains, strain wtn01, stronger effect = lower value 1.03 | S. cerevisiae strains, strain wild type, stronger effect = lower value 1.01
